The nature of experiment [1]: qHTS assay to identify small molecule antagonists of the vitamin D receptor (VDR) signaling pathway - cell viability counter screen (AID 743225). Also: % is scaled to controls: 0 for no effect and ±100 for the full control effect; nearly all actives have a fitted effect of over 50% in size. In outline:
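Same-well multiplex: following 16 h treatment of HEK 293T cells carrying a UAS-driven beta-lactamase reporter with compound and agonist (3 nM final), and a 2 h FRET substrate step, CellTiter-Glo was added and luminescence read after 30 min.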
In general terms: Quantitative high-throughput screening tests each substance at several concentrations.

Experiment [2] can be described thus: qHTS assay to identify small molecule agonists of the NFkB signaling pathway - cell viability counter screen (AID 1159515; calls by dose curve; also: series mostly up to about 61 µM; % is scaled to controls: 0 for no effect and ±100 for the full control effect; nearly all actives have a fitted effect of over 55% in size). In outline: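 Parallel cytotoxicity counter screen in ME-180 cells carrying an NFkB-response-element beta-lactamase reporter, 2,000 cells/well. Compound exposure lasted 5 hr at 37 C, 5% CO2. Cell viability was quantified by CellTiter-Glo luminescence.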

Experiment [3] is described as follows: qHTS assay to identify small molecule agonists of the endoplasmic reticulum stress response signaling pathway (AID 1159516; active = well fitted activation curve with a large enough effect in the signal ratio in the repeat runs, not every such curve was filed as active; the % refers to the signal ratio; also: % is scaled to controls: 0 for no effect and ±100 for the full control effect). In outline:
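Using a HeLa line with an ESRE-driven beta-lactamase gene, agonist activity was measured by FRET substrate fluorescence (460 and 530 nm emission) after cells were treated with compounds for 5 hr at 37 C and 5% CO2.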

A short description of experiment [4]: qHTS assay to identify small molecule agonists of the endoplasmic reticulum stress response signaling pathway - cell viability counter screen (AID 1159517; calls by dose curve;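 also: HeLa cells carrying an ER stress response element beta-lactamase reporter; series mostly up to about 61 µM; % is scaled to controls: 0 for no effect and ±100 for the full control effect; nearly all actives have a fitted effect of over 50% in size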). In short, it runs like this:
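ESRE-bla HeLa cells (1,500/well) were plated overnight at 37 C and exposed to compounds for 5 hr. After the 2 hr beta-lactamase substrate read, CellTiter-Glo went into the same wells, and luminescence was read after 30 min at room temperature.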

Experiment [5] is described as follows: qHTS assay to identify small molecule antagonists of the retinoid-related orphan receptor gamma (ROR-gamma) signaling pathway - cell viability counter screen (AID 1159520). Also: % is scaled to controls: 0 for no effect and ±100 for the full control effect; nearly all actives have a fitted effect of over 50% in size. In outline: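 Cytotoxicity was read from cellular ATP (CellTiter-Glo luminescence) after 16 hr at 37 C with 1 uM doxycycline induction. The inducer was added 2 hr after compound transfer to Tet-on ROR gamma CHO cells.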

Experiment [6] concerns the target Nuclear receptor ROR-gamma (Homo sapiens) (UniProt P51449). The experiment is described as follows: qHTS assay to identify small molecule antagonists of the retinoid-related orphan receptor gamma (ROR-gamma) signaling pathway (AID 1159521; also: nearly all actives have a fitted effect of over 50% in size; also: potency is read from the fitted curve at half-maximal effect;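 as to activity change, negative = inhibition: CHO cells with doxycycline inducible ROR-gamma driving an RORE luciferase reporter; top concentration of the series differs between compounds; % is scaled to controls: 0 for no effect and ±100 for the full control effect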). In outline:
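Inducible-expression reporter assay: doxycycline (1 uM final) switched on RORγ in CHO cells bearing a ROR response element-luciferase construct, with test compounds present from 2 h beforehand. Decreased luminescence after 16 h defined antagonist activity.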

A short description of experiment [7]: qHTS assay to identify small molecule agonists of the AP-1 signaling pathway - cell viability counter screen (AID 1159525; calls by dose curve; also: nearly all actives have a fitted effect of over 55% in size). In outline:
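Intracellular ATP by Cell Titer Glo luminescence (30 min, RT) in the same ME-180 AP-1-bla wells after the 5 h compound exposure at 37 °C. Normalised to tetra n-octyl ammonium bromide and DMSO controls.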

Experiment [8] can be described thus: qHTS assay to identify small molecule agonists of the AP-1 signaling pathway (AID 1159526; calls by dose curve; also: % is scaled to controls: 0 for no effect and ±100 for the full control effect).
The target of experiment [9] is Retinoic acid receptor RXR-alpha (Homo sapiens) (UniProt P19793). Put plainly: qHTS assay to identify small molecule agonists of the RXR signaling pathway (AID 1159527; calls by dose curve; also: % is scaled to controls: 0 for no effect and ±100 for the full control effect; nearly all actives have a fitted effect of over 35% in size). In short, it runs like this: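 Compounds in DMSO were added to RXR-alpha-UAS-bla HEK 293T cells kept in 2% charcoal-stripped serum, and incubated 16 hr at 37 C with 5% CO2. Reporter signal came from a 2 hr B/G FRET substrate step.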
Sequence of Retinoic acid receptor RXR-alpha (Homo sapiens) (P19793 whole entry, looked up): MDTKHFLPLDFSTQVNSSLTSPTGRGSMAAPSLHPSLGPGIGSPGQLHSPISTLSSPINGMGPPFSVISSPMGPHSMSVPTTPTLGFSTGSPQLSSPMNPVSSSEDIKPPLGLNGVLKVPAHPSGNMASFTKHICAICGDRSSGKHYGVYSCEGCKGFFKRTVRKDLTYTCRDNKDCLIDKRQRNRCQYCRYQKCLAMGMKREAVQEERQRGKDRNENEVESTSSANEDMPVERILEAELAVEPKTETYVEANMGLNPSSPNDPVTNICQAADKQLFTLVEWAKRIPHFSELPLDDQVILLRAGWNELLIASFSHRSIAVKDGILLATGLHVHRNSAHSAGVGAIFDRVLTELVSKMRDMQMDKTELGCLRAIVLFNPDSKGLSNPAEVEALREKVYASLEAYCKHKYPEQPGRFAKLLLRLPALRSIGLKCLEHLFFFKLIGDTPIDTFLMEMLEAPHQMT

Experiment [10] in a line: qHTS assay to identify small molecule antagonists of the retinoic acid receptor (RAR) signaling pathway (AID 1159552). In short, it runs like this:
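Antagonism of retinol-induced RARE reporter activity was measured in C3RL4 cells. Exposure to compounds and 1 uM final retinol lasted 6 hr at 37 C, with luminescence as endpoint.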

Experiment [11] in a line: qHTS assay to identify small molecule antagonists of the estrogen related receptor (ERR) signaling pathway from Tox21 library - cell viability counter screen (AID 1224834). Also: % is scaled to controls: 0 for no effect and ±100 for the full control effect; nearly all actives have a fitted effect of over 30% in size. In short, it runs like this:
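Compounds in DMSO were pinned onto ERR cells that had been incubated for 6 h, and the plates were held at 37 C for 17.5 h. CellTiter-Fluor reagent was then added and fluorescence was measured after 30 min.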

A short description of experiment [12]: qHTS assay to identify small molecule agonists of the RXR signaling pathway - cell viability counter screen (AID 1159529). In outline:
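Counter screen: CellTiter-Glo luminescence. Cells: RXR-alpha-UAS-bla HEK 293T. Medium: 2% charcoal-stripped FBS. Treatment: 16 h, 37 C. Reagent incubation: 30 min, RT.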

Experiment [13] in a line: qHTS assay to identify small molecule antagonists of the retinoid acid receptor (RAR) signaling pathway - cell viability counter screen (AID 1159551). Also: % is scaled to controls: 0 for no effect and ±100 for the full control effect; nearly all actives have a fitted effect of over 35% in size. In short, it runs like this:
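ATP-based viability, C3RL4 cells, 6 h at 37 C with 1 uM final retinol co-added after compound; luminescence read 30 min post CellTiter-Glo, RT.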

This is an account of results in PubChem BioAssay (Tox21).

Inconclusive results are not listed. A number with no mark means an inactive call. Activity calls are given as the source filed them. Unless noted, calls follow the shape of the dose curve; as a rule, active = well fitted curve in the direction sought with a large enough effect in the repeat runs; inconclusive = weak or mixed curves; inactive = no such curve, though single readings can be large; an effect the other way counts as inactive or inconclusive.

Take `CC(C)=CCC/C(C)=C/C#N`: the outcome in [1], in experiment [2], in [3], in [4], in [5] and in experiment [7] was inactive. Moreover, the call in [8] was inactive. Besides, the Potency result in [6], in experiment [9], in experiment [10] and in experiment [11] was “inactive” each time.

For the compound `CCCCCCCCN1CCCC1=O`, the compound was classed as inactive in [2], in experiment [3], in experiment [4], in [5], in [7] and in [8]. Besides, the compound was classed as inactive in experiment [13]. In addition, the Potency entry in [6], in experiment [12], in experiment [10] and in [11] was “inactive” each time.

As to `CC1=NN(c2cccc(S(=O)(=O)O)c2)C(=O)C1`, the call in experiment [2], in [3], in [4], in experiment [5], in experiment [7] and in [8] was inactive. Further, the call in [13] was inactive. Further, the Potency entry in [6], in experiment [12] and in experiment [11] was “inactive” each time.

`NCCCC[C@H](N[C@@H](CCc1ccccc1)C(=O)O)C(=O)N1CCC[C@H]1C(=O)O`: the call in [2], in [3], in experiment [4], in experiment [5], in [7] and in experiment [8] was inactive. Also, in experiment [13], the compound was called inactive. The Potency entry in [6], in [9] and in [11] was “inactive” throughout.

Turning to `CCCC(=O)O[C@]1(C(=O)CC)CC[C@H]2[C@@H]3CCC4=CC(=O)CC[C@]4(C)[C@H]3[C@@H](O)C[C@@]21C`, the call in experiment [1], in experiment [2], in experiment [3], in experiment [4], in [5] and in experiment [7] was inactive. Moreover, the result in experiment [8] and in [13] was inactive. For the same compound, the Potency in [6] is 10.6 µM (active). Moreover, the Potency result in [9] and in [11] was “inactive” throughout.

In the case of `Clc1cc(Cl)c(Cl)nc1Cl`, the outcome in [1], in experiment [2], in experiment [3], in experiment [4], in experiment [5] and in [7] was inactive. In addition, in experiment [8], the result was inactive. Besides, the Potency entry in experiment [6], in [9] and in [11] was “inactive” throughout.

Regarding `[O-][n+]1cccc(CO)c1`, the call in [1], in experiment [2], in [3], in [4], in experiment [5] and in experiment [7] was inactive. In addition, the result in experiment [8] and in experiment [13] was inactive. The Potency entry in [6], in experiment [12] and in experiment [11] was “inactive” in each case.

Consider `C[C@H]1C[C@H]2[C@@H]3CCC4=CC(=O)C=C[C@]4(C)[C@H]3C(=O)C[C@]2(C)[C@@]1(O)C(=O)CO`, for which the call in experiment [2], in experiment [3], in experiment [4], in [5], in experiment [7] and in experiment [8] was inactive. In addition, the outcome in [13] was inactive. Also, the Potency result in experiment [6], in [12], in experiment [10] and in experiment [11] was “inactive” throughout.

On to `CC1=CC(=O)[C@H]2C[C@@H]1C2(C)C`, for which the call in experiment [1], in experiment [2], in [3], in experiment [4], in experiment [5] and in experiment [7] was inactive. For the same compound, the compound was classed as inactive in [8]. Also, the Potency result in experiment [6], in experiment [12] and in experiment [11] was “inactive” each time.

As to `Cc1cc(C)c(N=Nc2c(O)c(S(=O)(=O)O)cc3cc(S(=O)(=O)O)ccc23)cc1C`, the viability change, negative = cytotoxic in experiment [1] is 8.22% [at 6.95 µM]; in experiment [7], -9.8% [at 6.97 µM]; in experiment [11], -4.92% [at 8.39 µM]. Also, the activity, negative = cytotoxic in experiment [2] is -2.06% [at 6.95 µM]. The activation was -3.13% [at 6.95 µM] in [3], 6% [at 6.97 µM] in experiment [8] and 2.6% [at 6.98 µM] in [9]. Also, the activity change, negative = cytotoxicity in experiment [4] was 9.59% [at 6.95 µM]. Besides, the activity, negative = cytotoxicity in experiment [5] is -7.94% [at 8.39 µM]. Besides, the activity change, negative = inhibition in [6] is -3.58% [at 8.39 µM].

Regarding `O=C(O)CNC(=O)c1ccc(CO)o1`, the compound was called inactive in experiment [1], in experiment [2], in experiment [3], in [4], in [5] and in experiment [7]. Besides, the compound was classed as inactive in [8] and in experiment [13]. The Potency entry in [6], in experiment [9] and in experiment [11] was “inactive” in each case.
